In PubChem BioAssay:
Results with a measured potency or affinity are listed apart. Activity calls are given as the source filed them. How the calls were made is not given here.

target: Plasmodium falciparum protein kinase 6 (PK6, PF3D7_1337100) (UniProt Q8IDW1); assay: PfPK6 kinase inhibitors, biochemical, TCAMS library (AID 1159586); details: recombinant PfPK6, Kinase-Glo ATP depletion luminescence
Sequence (Q8IDW1 1-305): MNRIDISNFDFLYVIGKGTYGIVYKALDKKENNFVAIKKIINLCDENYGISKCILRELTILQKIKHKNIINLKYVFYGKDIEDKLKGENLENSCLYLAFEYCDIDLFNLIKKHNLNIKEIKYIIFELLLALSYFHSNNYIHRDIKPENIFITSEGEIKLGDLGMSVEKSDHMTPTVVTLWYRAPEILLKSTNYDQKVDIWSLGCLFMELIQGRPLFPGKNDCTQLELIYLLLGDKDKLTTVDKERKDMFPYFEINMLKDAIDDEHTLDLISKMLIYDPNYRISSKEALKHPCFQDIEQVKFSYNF

outcome, inactive:
CC(=O)Nc1ccc(CN(Cc2cccc(OC(C)(C)C)c2)Cc2ccc3c(c2)OCCO3)cc1, CC1CCCN(S(=O)(=O)c2ccc(NC(=O)c3cc(-c4ccccc4O)n[nH]3)cc2)C1 (stereo not given), CC(=O)c1cccc(NC(=O)NC2CCN(c3ccnc(Nc4ccc(F)cc4)n3)C2)c1 (stereo not given), O=C(Nc1ccc(C(=O)OCC(c2ccccc2)c2ccccc2)cc1)N[C@@H](Cc1ccc(O)cc1)C(=O)NC1CCN(Cc2ccc(O)cc2)C1 (stereo not given in full), Nc1ccnc2ccc(OCCCCCCc3ccccc3)cc12, COc1ccc(-c2nonc2NC(=O)c2ccc(C(C)(C)C)cc2)cc1OC, O=C(O)c1ccc2c(c1)N(C(=O)CNCc1ccc(F)cc1)CC(=O)N2CCCc1ccccc1, O=C(c1ccc([N+](=O)[O-])o1)N1CCC(c2cn(Cc3cccc(F)c3)c3ccccc23)CC1, CCN=C1NC2=C(CC(C(C)(C)C)CC2)C2(CCC(C(C)(C)C)CC2)S1 (stereo not given), O=C(NCCCCN1CCC(c2ccc3c(c2OC(=O)c2ccc(NC(=O)c4ccc(Cl)cc4)cc2)CCCC3)CC1)c1ccc(NC(=O)c2ccc(Cl)cc2)cc1, COc1ccc(C=CC(=O)NC(=O)c2ccccc2OC(=O)c2ccccc2)cc1OC, Cc1cccc(NC(=O)N(Cc2cc3cc(C)cc(C)c3[nH]c2=O)C2CC2)c1, CCc1cn2c3c(cc(C(=O)N[C@@H](Cc4ccccc4)[C@H](O)CNCCOC)cc13)N(C)S(=O)(=O)CC2, CC(C)(C)c1ccc(CN2CCC(NC(=O)c3ccc(-c4cccc(Cl)c4)s3)CC2)cc1, Cc1cc(N[C@@H](CC(C)C)C(=O)NCc2cccs2)nc(NCCc2cccs2)n1, COC(=O)c1cccc(CNCc2cccc(-c3ccc(-c4nc5c(C)cccc5[nH]4)s3)c2)c1, Oc1ccc(-c2ccccc2)cc1CN1CCCCCC1, c1cc(CNC2Cc3ccccc3C2)cc(-c2cnc(N3CCNCC3)nc2)c1, COc1cc(Cc2cnc(N)nc2N)c2ccsc2c1OC, CC(C)Nc1nc(NCCc2cnc[nH]2)nc(NCc2ccc(Cl)c(Cl)c2)n1, COC(=O)C(Cc1ccccc1)C(CSCc1ccc(OC)cc1)C(=O)N[C@@H](C(=O)OC(C)(C)C)c1ccc(C(C)(C)C)cc1 (stereo not given in full), CC[C@H](NC(=O)c1c(CCCN2CCN(c3ccccc3)CC2)c(-c2ccccc2)nc2cc(O)ccc12)c1ccccc1, CC(=O)NC1=NC(C)(C)N(OCCCOc2ccc(Cl)c(Cl)c2)C(NC(C)=O)=N1, CC(CN1CCN(C)CC1)C(=O)Nc1ccc(-c2ccc(-c3nc4ccccc4[nH]3)s2)cc1 (stereo not given), CCN(c1cc(C)nc(Nc2ccc(Cl)cc2)n1)[C@H]1CCN(Cc2ccccc2)C1
